{
  "source": "PubChem BioAssay (NCI)",
  "note": "About 83,000 compounds went through this panel and 20% of them were active in at least one assay; those are over-represented in the sample as a whole.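 Note: values are percent growth. 100 is the growth of untreated cells, values between 100 and 0 indicate rising inhibition; between -100 and 0 indicates cell death.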 Unmarked numbers belong to inactive results. The source made the active and inactive calls. How the source made its calls: active means growth percent below 10; inactive means the rest.",
  "data": [
    {"test_system": "HCT-15 colon", "assay": "NCI-60 one-dose screen, 48 h (100 = growth as untreated, 0 = no growth, -100 = all killed)", "conditions": "10 µM", "values": [
      {"smiles": "Cc1ccc(C(=O)NCCCNc2nc(Nc3ccc(N4CCN(C)CC4)cc3)nc3ccsc23)cc1", "growth": "2.1% (active)"},
      {"smiles": "O=C(c1ccc(-n2c(=O)[nH]c3ccccc3c2=O)cc1)N1CCOCC1", "growth": "99.2%"},
      {"smiles": "O=S(=O)(c1ccc(Cl)cc1)c1nc(-c2ccccc2)oc1S(=O)(=O)c1ccc(Cl)cc1", "growth": "47.4%"},
      {"smiles": "Cc1ccc(C(C)C)cc1NC(=O)c1ccccc1N(C)C", "growth": "76.6%"},
      {"smiles": "COc1ccc2[nH]c(O)c(N=NC(=O)COc3ccc(NC(=O)Nc4ccc(Cl)c(Cl)c4)cc3)c2c1", "growth": "56.1%"},
      {"smiles": "COc1cccc(-c2nn(-c3ccccc3)cc2-c2ccnc(NCCCNC(=O)Nc3ccc(F)cc3)c2)c1", "growth": "-16.3% (active)"},
      {"smiles": "CN1CCN(c2ccc(Nc3nc(NCCCNC(=O)c4ccc(F)cc4)c4sccc4n3)cc2)CC1", "growth": "2.85% (active)"},
      {"smiles": "CC1(C)CC[C@]2(C(=O)Nc3ccccc3)CC[C@]3(C)C(=CC[C@@H]4[C@@]5(C)CC[C@H](N)C(C)(C)[C@@H]5CC[C@]43C)[C@H]2C1", "growth": "-71.4% (active)"},
      {"smiles": "C[C@H]1[C@H](C)CC[C@]2(COC(=O)CCC(=O)NCC#CCN3CCNCC3)CC[C@]3(C)C(=CC[C@@H]4[C@@]5(C)CCCNC(C)(C)[C@@H]5CC[C@]43C)[C@H]12", "growth": "16.1%"},
      {"smiles": "O=C(Nc1ccncc1)c1ccc(-n2c(=O)[nH]c3ccccc3c2=O)cc1", "growth": "97.9%"},
      {"smiles": "Cc1ccc(C(C)C)cc1NC(=O)c1ccccc1O", "growth": "35%"},
      {"smiles": "CCCS(=O)(=O)c1oc(-c2ccc(F)cc2)nc1S(=O)(=O)c1ccc(F)cc1", "growth": "-81.3% (active)"},
      {"smiles": "CN(C)c1cccc2c(S(=O)(=O)Nc3cccc(-c4csc(NC(=O)CCCCCN5CCN(c6cc7c(cc6F)C(=O)N(C6CCC(=O)NC6=O)C7=O)CC5)n4)c3)cccc12", "note": "(configuration not stated)", "growth": "77.9%"},
      {"smiles": "CC(=C(c1ccc(OCCN2CCCCC2)cc1)c1ccc(OCCN2CCCCC2)cc1)c1ccccc1", "growth": "-0.0525% (active)"},
      {"smiles": "CC[C@@]1(O)C(=O)OCc2c1cc1n(c2=O)Cc2c-1nc1cc(F)c(C)c3c1c2[C@@H](N)CC3", "growth": "5.44% (active)"},
      {"smiles": "O=C(Cn1cc(CSc2nnc3oc4ccccc4n23)nn1)Nc1cccc(Cl)c1", "growth": "62.4%"},
      {"smiles": "C=C(C)[C@@H]1CC[C@]2(C(=O)OC)CC[C@]3(C)[C@H](CC[C@@H]4[C@@]5(C)CC[C@H](N)C(C)(C)[C@@H]5CC[C@]43C)[C@@H]12", "growth": "-97.2% (active)"},
      {"smiles": "COc1ccc(-c2nc(S(=O)(=O)c3ccc(C)cc3)c(S(C)(=O)=O)o2)cc1", "growth": "-72.6% (active)"},
      {"smiles": "CCN1CCN(c2ccc(NC(=O)Nc3ccc(-c4cc(C(=O)NC(C)C)c5ncccc5n4)cc3)cc2C(F)(F)F)CC1", "growth": "-93.5% (active)"},
      {"smiles": "C=C[C@H]1[C@H](O[C@@H]2OC(CO)[C@@H](O)[C@H](O)C2OC(=O)c2c(O)cc(O)cc2-c2cccc(O)c2)OC=C2C(=O)OCC[C@H]21", "note": "(some centres not stated)", "growth": "93.7%"},
      {"smiles": "COc1ccc(C(C)=C(c2ccc(OCCCN(C)C)cc2)c2ccc(OCCCN(C)C)cc2)cc1", "growth": "-72.7% (active)"},
      {"smiles": "CC1(C)CC[C@]23CC[C@]4(C)[C@H](CC[C@@H]5[C@@]6(C)CC[C@H](N)C(C)(C)[C@@H]6CC[C@]54C)[C@H]2[C@H]1OC3=O", "growth": "-91.7% (active)"},
      {"smiles": "CCN1CCN(c2ccc(NC(=O)Nc3ccc(-c4cc(C(=O)NC)c5ncccc5n4)cc3)cc2C(F)(F)F)CC1", "growth": "-100% (active)"},
      {"smiles": "COc1ccc2[nH]c(O)c(N=NC(=O)c3cc(-c4ccc(C)cc4)nc4ccccc34)c2c1", "growth": "62.8%"},
      {"smiles": "O=C(Cn1cc(CSc2nnc3oc4ccccc4n23)nn1)Nc1ccc(Br)cc1", "growth": "82.5%"},
      {"smiles": "CN1CCN(c2ccc(Nc3nc(N4CCN(S(=O)(=O)c5ccc(F)cc5)CC4)c4sccc4n3)cc2)CC1", "growth": "-79.8% (active)"},
      {"smiles": "COc1ccccc1NCc1ccc(CO)n1-c1ccc(C)cc1", "growth": "96.7%"},
      {"smiles": "CC(=C(c1ccc(OCCCN(C)C)cc1)c1ccc(OCCCN(C)C)cc1)c1ccccc1", "growth": "-92.1% (active)"},
      {"smiles": "CN1CCN(c2ccc(Nc3nc(NCCCNC(=O)c4ccccc4)c4sccc4n3)cc2)CC1", "growth": "12.3%"},
      {"smiles": "CCCCCc1ccc(S(=O)(=O)N(C(C)=O)c2cc(-c3csc(N(C)C(C)=O)n3)ccc2N2CCN(C)CC2)cc1", "growth": "-89.7% (active)"},
      {"smiles": "C=C1CC[C@H](C(=C)C)[C@H]2C=C(C)C(=O)C3=C(C(=O)[C@@](C)(O)C3)[C@H]12", "growth": "-80.8% (active)"},
      {"smiles": "CC(=O)Nc1nc(-c2ccc(N3CCN(C)CC3)c(NS(=O)(=O)c3cccc4c(N(C)C)cccc34)c2)cs1", "growth": "18.5%"},
      {"smiles": "CNC(=O)c1cccc(N2CCc3c2ccc(NC(=O)Nc2ccc(N4CCN(C)CC4)c(C(F)(F)F)c2)c3F)c1", "growth": "-89.8% (active)"},
      {"smiles": "CN1CCN(c2ccc(Nc3nc(N4CCN(S(=O)(=O)c5ccc(Cl)cc5)CC4)c4sccc4n3)cc2)CC1", "growth": "-78.6% (active)"},
      {"smiles": "CC1(C)CC[C@]2(C(=O)NCCCNCCCCNCCCN)CC[C@]3(C)C(=CC[C@@H]4[C@@]5(C)Cc6c([nH]c7ccccc67)C(C)(C)[C@@H]5CC[C@]43C)[C@H]2C1", "growth": "85%"},
      {"smiles": "C=CC(=O)Nc1nc(-c2cccc(NS(=O)(=O)c3cccc4c(N(C)C)cccc34)c2)cs1", "growth": "-76.8% (active)"},
      {"smiles": "COC1CC(Cn2cc(COc3ccc4ccc(=O)oc4c3)nn2)C(OCc2ccccc2)C(OCc2ccccc2)C1OCc1ccccc1", "note": "(configuration not stated)", "growth": "88.9%"}
    ]}
  ]
}
